About 310 (2.8%) of roughly 11,000 compounds were called active. No stated cut-off is given here; in the data, active means activity change below about -85%; inactive means the rest. The entries come from a sample that favours actives as a whole.

The test system of the assay is intestinal alkaline phosphatase [Mus musculus]. As to the kind of experiment: activators of mouse IAP, confirmation, biochemical, luminescence, single concentration (AID 434970). The note with it: purified mouse IAP, CDP-Star luminescence, 30 min, at 10 µM; activation factor: measured here: IAP activation factor, stronger effect = higher value; activity change, negative = activation: stronger effect = lower value.
As for `O=C(Nc1ccccc1)Nc1nc(-c2ccc(F)c(F)c2)cs1`, the activation factor stood at 1.75 and the activity change, negative = activation was -75.4% (inactive).
As for `CCOC(=O)CN1C(=O)/C(=C2\SC(=S)N(NC(=O)c3cccnc3)C2=O)c2ccccc21`, the activation factor is 0.472 and the activity change, negative = activation was 52.8% (inactive).
As for `COc1ccc(CNC(=S)Nc2cccc(Cl)c2)cc1`, the activation factor was 1.25 and the activity change, negative = activation is -24.7% (inactive).
The matching figures for `Cc1[nH]ccc(=O)c1OCc1c(Cl)cccc1Cl`: 0.957 and 4.3% (inactive).
For `CCCn1c(Cc2ccccc2)nnc1SCC(=O)N1CCOCC1` the same measures were 0.955 and 4.5% (inactive).
Turning to `COc1ccc(-c2noc(CCC(=O)N3CCN(c4ccc(F)cc4)CC3)n2)cc1`, the activation factor was found to be 1.1 and the activity change, negative = activation was -10.3% (inactive).
The matching figures for `Cc1cc(N2CCN(C)CC2)nc2ccc(NC(=O)c3ccc4c(c3)OCO4)cc12`: 1.03 and -2.9% (inactive).
Take `O=C1CC(N2CCN(c3ccccc3F)CC2)C(=O)N1c1ccc2c(c1)OCCO2` (configuration not stated): the activation factor amounted to 0.964 and the activity change, negative = activation is 3.6% (inactive).
On to `CCOc1ccc(NC(=O)Nc2ccc3c(c2)N(C)C(=O)CS3)cc1`, for which the activation factor turned out to be 1.29 and the activity change, negative = activation was -29.2% (inactive).
For `Cn1cccc1C(=O)OCC(=O)Nc1ccc2c(c1)CCC2` the same measures were 1.05 and -5.05% (inactive).
For `CCOC(=O)c1c(-c2ccccc2)csc1NC(=O)COc1ccc2c(C)cc(=O)oc2c1`, the activation factor is 0.967 and the activity change, negative = activation was 3.3% (inactive).
On to `CC(NC(=S)NCc1ccc(F)cc1)C12CC3CC(CC(C3)C1)C2` (configuration not stated), for which the activation factor was found to be 4.19 and the activity change, negative = activation was -319% (active).
As for `COc1ccc(NC(=O)NC23CC4(C)CC(C)(CC(C)(C4)C2)C3)cc1OC`, the activation factor came out at 1.65 and the activity change, negative = activation was -64.8% (inactive).
For `CC(C)NC(=O)c1ccc(CNC(=O)OCC(F)(F)F)cc1` the same measures were 1.05 and -5.05% (inactive).
For `CCc1ccc(NC(=O)C2CC(=O)N(C(C)C)C2)cc1` (configuration not stated) the same measures were 0.925 and 7.45% (inactive).
On to `Cc1ccc(C(=O)N2CCOCC2)cc1Cl`, for which the activation factor is 0.984 and the activity change, negative = activation is 1.65% (inactive).
Turning to `O=C(CCS(=O)(=O)c1cccc2nonc12)NC1CCCCCC1`, the activation factor amounted to 1.11 and the activity change, negative = activation was -10.6% (inactive).
On to `CC(C)(C)c1nc(NC(=O)Nc2ccccc2)sc1Br`, for which the activation factor amounted to 2.12 and the activity change, negative = activation is -112% (active).
For `Cc1cccc(C2=NN(c3ccccc3)[C@H](CO)[C@H]2c2ccccc2)c1` the same measures were 2.07 and -107% (active).
`S=C(NCCN(C1CCCCC1)C1CCCC1)Nc1cccc(Cl)c1`: the activation factor worked out at 1.69 and the activity change, negative = activation is -68.5% (inactive).
For the molecule `O=C(CSc1nnc(C2CC2)n1Cc1ccccc1)NCc1ccccc1`, the activation factor was found to be 1.05 and the activity change, negative = activation was -5% (inactive).
For `CCOC(=O)c1sc(N=NC2=C(O)CCCC2=O)c(C(=O)OCC)c1C` the same measures were 0.794 and 20.6% (inactive).
Turning to `CSc1cccc(NC(=O)C2CCN(S(=O)(=O)c3ccc(F)cc3)CC2)c1`, the activation factor was determined as 1.98 and the activity change, negative = activation is -97.7% (active).
For `CC(C)N(C(=O)[C@H]1C[C@H](CC(=O)NCCC2=CCCCC2)C(=O)N2CCc3c([nH]c4ccc(Cl)cc34)[C@]12C)C(C)C` the same measures were 1.23 and -23.5% (inactive).
The matching figures for `Cc1onc(-c2ccccc2Cl)c1C(=O)OCC(=O)N1CCCc2ccccc21`: 1.02 and -2.05% (inactive).
The matching figures for `S=C(NCc1ccccc1)NC1CCSc2ccccc21` (configuration not stated): 2.51 and -151% (active).
As for `CSc1nc(Oc2ccc(=O)n(C)n2)nc(N(C)C)n1`, the activation factor stood at 1.07 and the activity change, negative = activation is -6.65% (inactive).
For the molecule `O=C(Nc1nc(-c2cccs2)cs1)c1ccc(Cl)cc1`, the activation factor was determined as 0.793 and the activity change, negative = activation is 20.7% (inactive).
The matching figures for `COc1ccc(Nc2nc(N)nc(CSc3nccc(C)n3)n2)cc1`: 1.04 and -3.9% (inactive).
`O/N=C1/CC/C(=N\O)c2nn(-c3ccccc3)nc21`: the activation factor amounted to 0.893 and the activity change, negative = activation was 10.7% (inactive).
`Cn1c(=O)c2c(nc(NC3CCCCC3)n2CC(O)COc2ccccc2)n(C)c1=O` (configuration not stated): the activation factor amounted to 1.01 and the activity change, negative = activation was -0.8% (inactive).
Turning to `Cc1nn(C(C)C)c(C)c1CN1CCC(C(=O)Nc2cccc(-c3cccc(F)c3)c2)CC1`, the activation factor came out at 4.89 and the activity change, negative = activation was -389% (active).
For `O=C(Nc1ccc(Cl)cc1)N1CCC(c2nc(-c3ccccc3Cl)no2)CC1` the same measures were 1.1 and -9.8% (inactive).
For the molecule `O=C(c1ccc(F)cc1)N1CCN(c2cc(=O)[nH]nc2-c2ccccc2)CC1`, the activation factor worked out at 1.17 and the activity change, negative = activation was -17.4% (inactive).
In the case of `O=C(O)[C@H]1CC=C[C@H]2CCN(Cc3ccc(Cl)c(Cl)c3)C(=O)[C@@H]12`, the activation factor amounted to 1.05 and the activity change, negative = activation is -5.25% (inactive).
For `CC1(C)CC(=O)C2=C(C1)N=c1s/c(=C/c3ccc(F)c(F)c3)c(=O)n1C2c1ccc(F)cc1` (configuration not stated) the same measures were 0.856 and 14.4% (inactive).
As for `Cc1ccccc1NC(=O)CCN1CCN(Cc2ccccc2)CC1`, the activation factor amounted to 1.13 and the activity change, negative = activation was -13.2% (inactive).
As to `CC[C@]12c3[nH]c4cc(-c5ccco5)ccc4c3CCN1C(=O)[C@@H](CC(=O)NCC13CC4CC(CC(C4)C1)C3)C[C@@H]2C(=O)N1CCN(C(=O)C2CC2)CC1`, the activation factor stood at 0.989 and the activity change, negative = activation is 1.05% (inactive).
Regarding `Cc1ccc(C)c(NC(=S)NC2CC3CCCC(C2)N3CC(C)C)c1` (configuration not stated), the activation factor was 1.24 and the activity change, negative = activation was -23.9% (inactive).
For `Cc1ccc(C(=O)Nc2nnn(C)n2)cc1` the same measures were 1.1 and -10.2% (inactive).
The matching figures for `CC(C)N(C(=O)[C@H]1C[C@H](CC(=O)NCCc2ccccn2)C(=O)N2CCc3c([nH]c4cc(-c5ccco5)ccc34)[C@]12C)C(C)C`: 1.14 and -14.4% (inactive).

Values taken from PubChem BioAssay AID434970 (Sanford-Burnham Center for Chemical Genomics, 2010).
